Assay results reported in PubChem BioAssay AID504843 (Broad Institute, 2011).
Among all 1,200 compounds or so, about 360 (30%) were called active. These entries were drawn from the full list. Measured potencies and affinities stand elsewhere. A number with no mark means an inactive call. How the calls were made is not given here.

Assay: bacterial growth inhibition, dose response, counter-screen, BacTiter-Glo luminescence, cherry-picked samples (AID 504843);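 further: growth measured after 8 h incubation at 30 °C; 0% = median of sample compound wells and -100% = antibiotic control wells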
Conditions: BacTiter-Glo ATP luminescence; series mostly up to 15 µM; activity change, negative = inhibition: at the top concentration

SMILES | activity change, negative = inhibition
Cc1ccc(C)c(S(=O)(=O)Nc2cc(SCC(=O)O)c(O)c3ccccc23)c1 | -2.04%
CC1(C)c2ccccc2N2CC(=O)NC21/C=C/c1ccco1 (stereo unspecified) | -2.83%
C=CCn1cccc(C(=O)Nc2ccc(OC)cc2)c1=O | -12.5%
C=CCNC(=S)Nc1cccc2[nH]ncc12 | -0.478%
O=[N+]([O-])c1cccc(N(CC(O)CN2CCCCC2)S(=O)(=O)c2ccccc2)c1 (stereo unspecified) | -3.49%
COc1cccc(CN2CCN(C(=O)c3ccco3)CC2)c1 | 18.3%
COc1ccc(S(=O)(=O)Nc2nc3c(s2)CCCC3)cc1 | 12.9%
Nc1ccc(S(=O)(=O)N2CCCc3ccccc32)cc1 | -21.1%
CCC(CO)NC(=O)c1cccc(S(=O)(=O)N2c3ccccc3CC2C)c1 (stereo unspecified) | 9.79%
O=C(COC(=O)c1cccc(S(=O)(=O)N2CCc3ccccc32)c1)Nc1ncc(C(F)(F)F)cc1Cl | 2.36%
C[C@H]1NC(=O)[C@@]2(C)[C@@H](c3ccccc3)[C@H]3COc4ccccc4[C@H]3N2C1=O | -2.87%
CCNc1nc(SCCOc2ccc(C)cc2)nc(N(C)C)n1 | -1.81%
CCC1SC(C)C/C(=N/NC(N)=O)C1C (stereo unspecified) | 17.8%
CN(C)c1cccc(C(=O)N/N=C/c2ccccc2F)c1 | -8.46%
CCOC(=O)c1ccc(NC(=O)c2cn(CCC#N)nc2-c2ccc3c(c2)OCCO3)cc1 | 15.1%
O=C(NCc1cccnc1)c1cccc(-c2cc3ccccc3oc2=O)c1 | 13.5%
Cc1cnc(C(=O)OCC(=O)Nc2sc3c(c2C#N)CCC3)cn1 | 5.17%
CC1CCN(C(=O)c2ccc(S(=O)(=O)N3CCCC3)cc2)CC1 | -11.1%
CC(=O)Oc1ccc(C(=O)Nc2ccccc2C(=O)N2CCCCC2)cc1 | -5.23%
Cc1ccccc1C(=O)N1CCN(c2ccc(NC(=S)NC(=O)c3cccs3)cc2)CC1 | -13.8%
CCOC(=O)C1CCN(C(=O)Nc2ccc(C)c(Cl)c2)CC1 | 2.75%
CCc1ccc2c(COC(=O)C3CC(=O)N(CCc4ccccc4)C3)cc(=O)oc2c1 (stereo unspecified) | -8.14%
CCn1c(SCC(=O)c2ccccc2)nnc1-c1cccnc1 | 4.29%

SMILES | activity change, negative = inhibition
CN(C)c1nc(NCc2ccccc2)nc(SCC(N)=O)n1 | 0.62%
COc1ccc(NC(=O)COCC(=O)Nc2ccc(C)cc2)cc1 | 2.25%
CCOC(=O)C(C(=O)Nc1ccc(C)cc1)C1CCCCC1 (stereo unspecified) | 2.6%
CC(C)(C)CC(=O)Nc1cccc(-c2cn3cccnc3n2)c1 | -11.7%
Cc1ccc(OCCNS(=O)(=O)c2ccc(N3CCCC3=O)cc2)cc1C | -1.98%
CCCCOc1ccc(NC(=O)c2cc(F)c(F)cc2Cl)cc1 | -13.8%
CCc1ccc(NC(=O)Nc2cc(C(=O)NCC3CCCO3)ccc2N2CC3CC(C2)c2cccc(=O)n2C3)cc1 (stereo unspecified) | -0.12%
COc1ccccc1OCCNC(=O)C1CCN(C(C)=O)CC1 | 8.06%
CC(C)(C)OC(=O)NCCCCCNC(=O)c1[nH]cnc1C(=O)NC1CCN(C(=O)OC(C)(C)C)CC1 | -4.62%
Cc1cc(C)cc(-n2c(C)cc(/C=C3\C(=N)N4N=C(CC(C)C)SC4=NC3=O)c2C)c1 | 0.158%
COc1ccc(CCNC(=O)/C=C/c2ccco2)cc1OC | 0.154%
O=C(NNc1ccnc2cc(Cl)ccc12)C1CCCCC1 | -7.77%
Cc1ccc(CN(C(=O)c2sc3ccccc3c2Cl)C2CCS(=O)(=O)C2)cc1 (stereo unspecified) | 9.82%
O=C(O)[C@H](CO)Nc1ncnc2sc3c(c12)CCC3 | 11.8%
O=C(CCNS(=O)(=O)c1ccccc1C(F)(F)F)N1CCN(c2ccccc2O)CC1 | 9.42%
CCN(CC)C(=O)CSc1nc2ccccc2o1 | 16.9%
CCCCN(CC)CCNC(=S)Nc1ccc2nc(N3CCN(C)CC3)cc(C)c2c1 | 1.76%
O=C(Nc1ccc(C2=NCCN2)cc1)c1ccc(C(=O)Nc2ccc(C3=NCCN3)cc2)c([N+](=O)[O-])c1 | 6.04%
CC(=O)Nc1ccc(Nc2nc(C)c([N+](=O)[O-])c(N(C)c3ccccc3)n2)cc1 | 15.8%
CC1CN(C(=O)c2cc3cc([N+](=O)[O-])ccc3oc2=O)CC(C)O1 (stereo unspecified) | 3.61%
O=C(CSC1=NCCS1)c1ccc(Cl)cc1 | 9.01%
Cc1[nH]c2ccccc2c1Cc1nnc(SCC(N)=O)o1 | 1.89%
CCNc1c(NS(=O)(=O)c2ccc(OC)cc2)c(=O)oc2ccccc12 | -17.3%

SMILES | activity change, negative = inhibition
COc1ccc(-c2cc(C)no2)cc1S(=O)(=O)NCCCN1CCCCCC1 | -7.18%
COc1ccccc1N1CCN(c2nc(-c3ccccc3)cc(C(F)(F)F)n2)CC1 | -0.607%
CCNc1nc(NCC)nc(OCCOC(C)=O)n1 | -9.52%
Nc1cc(N)nc(SCc2ccc(Cl)cc2)n1 | 4.2%
O=C(Nc1ccccc1F)c1ccc([N+](=O)[O-])s1 | 17.9%
Cc1cccc(NC(=O)c2cc(S(=O)(=O)N3CCC4(CC3)OCCO4)ccc2F)c1 | -2.34%
c1ccc2c(N3CCOCC3)nc(-c3ccncc3)nc2c1 | -1.69%
CCNC(=O)NC(=O)C(C)OC(=O)C1CCN(S(=O)(=O)c2ccccc2F)CC1 (stereo unspecified) | 18.5%
Cc1cc(C)c(S(=O)(=O)N2CCN(C(=O)CN3C(=O)NC4(CCCC4)C3=O)CC2)c(C)c1 | 6.89%
Cc1ccc(C)c(SCC(=O)Nc2cccc(S(=O)(=O)NC3=NCCCCC3)c2)c1 | 8.62%
Cc1ccc(CCNC(=O)CCS(=O)(=O)c2cc3c(cc2C)NC(=O)CO3)cc1 | 7.13%
CN(Cc1ccccc1)c1ncnc2sccc12 | 5.73%
Cc1cccc(NC(=O)[C@H](Cc2ccccc2)NC(=O)OCc2ccccc2)c1 | -12.2%
CC(C)(C)CC(=O)Nc1ccc(Nc2ccccc2)cc1 | -10.5%
CSc1ncccc1C(=O)OCC(=O)N(C)c1c(N)n(Cc2ccccc2)c(=O)[nH]c1=O | -15.7%
CC(C)CN(C(=O)COC(=O)c1ccccc1NCc1ccco1)c1c(N)n(Cc2ccccc2)c(=O)[nH]c1=O | 14.3%
COC(=O)C[C@H]1c2cc(F)cc(F)c2S(=O)(=O)N1C1CCN(Cc2ccccc2)CC1 | 8.72%
O=C(Cn1c(=O)oc2cc(S(=O)(=O)N3CCc4ccccc43)ccc21)N1CCCCC1 | -6.67%
CCCCN(CC)CCNS(=O)(=O)c1ccc2c(c1)oc(=O)n2C | 2.71%
CCOc1cc(/C=N/NC(=O)C(=O)NCc2cccnc2)ccc1O | -2.33%
Cc1ccccc1NC(=S)N1CCN(Cc2ccc3c(c2)OCO3)CC1 | 0.01%
COc1ccccc1C(=O)Nc1ccc2c(c1)CN(Cc1cnc(C)s1)CC2 | 11%
Cc1cccc(NC(=O)CNC(=O)CN2C(=O)NC3(CCc4ccccc43)C2=O)c1C (stereo unspecified) | -4.94%

SMILES | activity change, negative = inhibition
Cc1ccc(C)c(NC(=O)CN(C)C(=O)c2cccc(S(=O)(=O)N(C)C)c2)c1 | -5.14%
CCN(CC)S(=O)(=O)c1cc(NC(=O)c2ccc(-n3cncn3)c([N+](=O)[O-])c2)ccc1C | 6.68%
CC1CCN(c2ccc(C(=O)NCc3ccco3)cc2[N+](=O)[O-])CC1 | -10.9%
CC1(C)C2CCC1(C)C(NC(=O)/C=C/c1ccccc1)C2 (stereo unspecified) | -17.4%
O=c1oc2ccccc2c(N2CCC(c3ccccc3)CC2)c1[N+](=O)[O-] | -11.2%
Cc1ccccc1N/N=C/c1ccc(C#N)cc1 | 13.8%
Cc1ccc(-c2nn(-c3ccccc3)cc2CC(=S)N2CCOCC2)cc1 | 16.7%
O=C(CSc1nnc(-c2ccccc2)n1C1CCCCC1)N1CCCC1 | -4%
Cc1cccc(-n2c(SCC(=O)NC3CCCC3)nnc2-c2ccoc2C)c1 | 4.43%
Cc1ccc(C2CC(c3ccccc3)n3ncnc3N2)cc1 (stereo unspecified) | 15.1%
CCn1c(C)cc(/C=C2/NC(=O)N(Cc3ccccc3F)C2=O)c1C | -2.29%
COc1cccc(NC(=O)c2ccc3c(SCC(=O)O)c4c(nc3c2)CCCC4)c1 | -8.76%
CC(=O)Nc1cccc(Oc2nc(C(F)(F)F)nc3ccccc23)c1 | 7.17%
Cc1ccc(OCCOCCNC(C)(C)C)c([N+](=O)[O-])c1 | 13.6%
N#Cc1ccccc1CSc1ccccn1 | -0.492%
CC(CN1CCOCC1)(NS(=O)(=O)c1ccccc1)c1ccccc1 (stereo unspecified) | -7.28%
O=C(CNC1CCCCCC1)Nc1ccccc1N1CCCCC1 | 2.03%
O=C(CNC1CCCCC1)Nc1cc(S(=O)(=O)N2CCOCC2)ccc1Cl | 11.2%
O=C(NCCOC(=O)c1cccs1)c1cccnc1 | -11.1%
COc1ccc(OC)c(-n2c(SCC(=O)N3CCc4ccccc43)nc3c(c2=O)SCC3)c1 | -3.67%
Fc1cccc(NC(=S)NCCCN2CCOCC2)c1 | 17.8%
O=C1CCCN1Cc1ccccc1 | 1.89%
O=C(Cn1nc(C(=O)O)c2ccccc2c1=O)NCc1ccco1 | 16.7%

SMILES | activity change, negative = inhibition
N#C/C(=C(/O)CN1CCN(c2ccccc2F)CC1)c1nc(-c2ccc(Cl)cc2)cs1 | -2.75%
C[C@@H]1CN([C@H](C)CO)C(=O)c2cc(NS(=O)(=O)c3cccs3)ccc2O[C@H]1CN(C)Cc1ccccc1 | 16.7%
C(=N\Nc1ccccn1)/c1ccc(N2CCOCC2)cc1 | -20.3%
COc1cc(/C=N/NC(=O)c2ccccn2)ccc1OC(=O)c1ccc(Br)cc1 | -2.98%
Cn1c(Cn2c(=O)sc3ccccc32)nnc1SCc1ccccc1F | -14.5%
CCCCCCc1ccc(N2C[C@H](Cc3ccccc3)[C@@H](CC(=O)NCc3ccc(OC)cc3)C2=O)cc1 | 5.21%
CCCC(=O)c1c[nH]c(C(=O)N2CCOCC2)c1 | -14.1%
CCCNC(=O)COc1coc(CN2CCN(c3ccccc3F)CC2)cc1=O | 6.92%
CCCc1[nH]nc2c1C(c1ccc(OC(=O)c3ccco3)cc1)C(C#N)=C(N)O2 (stereo unspecified) | 6.6%
CC(=O)c1ccc([C@H]2C[C@@]34CN(C(=O)OC(C)(C)C)S(=O)(=O)[C@H]3C[C@H]2O4)cc1 | 17%
CCOC(=O)CSc1nnc(CNC(=O)c2ccc([N+](=O)[O-])cc2)n1C | -4.14%
NC(=O)c1cc2ccc(O)cc2oc1=Nc1ccccc1 | 0.396%
Cc1ccc(NCc2nnc3n2CCCCC3)c(C)c1 | 5%
C[C@H](NS(=O)(=O)c1ccc(Cl)c(Cl)c1)C(=O)OCc1cc(=O)n2cc(Br)ccc2n1 | 2.78%
COc1ccc(NS(=O)(=O)c2cc(NC(=O)CCc3ccc(OC)c(OC)c3)ccc2N2CCOCC2)cc1 | -7.67%
Cc1ccc(NC(=S)NC(=O)c2ccc(F)cc2)cc1S(=O)(=O)Nc1ccccc1Cl | 13.8%
CCOC(=O)c1c(NC(NC(C)=O)C(Cl)(Cl)Cl)sc(C(C)=O)c1C (stereo unspecified) | -8.99%
OCc1ccnc2c(O)cccc12 | 17.6%
CCOC(=O)/C(C#N)=C/c1ccc(OCC(=O)Nc2ccccc2)c(OC)c1 | -1.9%
